Measured values from the supplement of paper PMC6555819.

Tests used:
Assay in all cases: PBM binding z-score (relative to random genomic background probes); higher = stronger binding; sequences stand for … in GC…GCGATTGACAGCGTAGAATGAAGG
[1] = tested on: PPARg:RXRa DBDmut IVT, anti-RXR (DBD mutation: RXRa K156A/R161A, NR concentration 270 nM, RXRa partner concentration 90 nM)
Outline: (§1)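 Binding z-scores were set against random background probes. The data came from custom Agilent 4×180K protein-binding microarrays carrying double-stranded probes with 34-nt variable regions, incubated 1 h with ligand-free nuclear receptor dimers. Partner-specific antibodies detected binding, and scanned fluorescence was regression-normalized.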

[2] = tested on: PPARg:RXRa IVT, anti-PPARg (NR concentration 270 nM, RXRa partner concentration 90 nM)
Outline: as §1

[3] = tested on: PPARg DBDmut:RXRa IVT, anti-PPARg (DBD mutation: PPARg1 K132A/R137A, NR concentration 270 nM, RXRa partner concentration 90 nM)
Outline: as §1

[4] = tested on: PPARg DBDmut IVT, anti-PPARg (DBD mutation: PPARg1 K132A/R137A, NR concentration 270 nM)
Outline: as §1

[5] = tested on: PPARg homodimer (NR concentration 180 nM)
Outline: as §1

[6] = tested on: PXR:RXRa (NR concentration 270 nM, RXRa partner concentration 90 nM)
Outline: as §1

[7] = tested on: PXR homodimer (NR concentration 270 nM)
Outline: as §1

[8] = tested on: RARa:RXR (NR concentration 270 nM, RXRa partner concentration 90 nM)
Outline: as §1

[9] = tested on: RARa homodimer (NR concentration 270 nM)
Outline: as §1

[10] = tested on: RARb:RXRa (NR concentration 270 nM, RXRa partner concentration 90 nM)
Outline: as §1

Row | Sequence | PBM binding z-score [1] | PBM binding z-score [2] | PBM binding z-score [3] | PBM binding z-score [4] | PBM binding z-score [5] | PBM binding z-score [6] | PBM binding z-score [7] | PBM binding z-score [8] | PBM binding z-score [9] | PBM binding z-score [10]
1 | GCTATTATTTGAAAGGGCAACCGAATGATTCTCG | 0.681 | 0.479 | 0.791 | 0.619 | 1.8 | 0.697 | 1.02 | 1.07 | 2.43 | 2.09
2 | ATATGTAGGTTAACGGGTCATTCAGTTTGCGCAT | 8.01 | 7.92 | 2.68 | 1.82 | 2.04 | 3.26 | 3.42 | 3.42 | 1.02 | 2.54
3 | ACTATTAGTTGAGACGAGCGCAACCGATAGGTTG | -0.504 | -0.34 | 0.343 | 0.844 | -0.155 | -0.542 | 0.00515 | -0.474 | -0.207 | -0.278
4 | CATAGTTGGTCAGGAGGTCACACACCGGATATGA | 1.15 | 3.71 | 1.32 | 0.996 | 3.84 | 4.52 | 1.13 | 5.4 | 1.99 | 3.73
5 | CAGCCTAGGTCAGGGCCAGTAGAGGAGGAACGTT | 1.54 | 1.51 | -1.47 | -0.919 | 1.22 | -0.278 | -0.736 | 0.769 | -0.574 | 3.42
6 | CGTGAAAGTTCAAGGTAACGTAACAGAAAGCAGC | 0.31 | 1.59 | 1.08 | 0.978 | 2.81 | 4.03 | 2.44 | 3.46 | 0.962 | 4.93
7 | ACTAGCAGGCCAAGTTTGGGTCACTCGAACAAAG | 1.03 | 1.36 | -0.745 | -0.0393 | 0.399 | 0.625 | -0.591 | 1.12 | -0.754 | 1.68
8 | TCTTGTAGATCAATACAGGTTAAGAAAGTGCGCT | 2.28 | 1.23 | 0.912 | 1.31 | 1.18 | 1.76 | 0.308 | 1.1 | 0.461 | 0.5
9 | AGAATGAGGTTATACGTAGATGAGGGAAGAAAGT | 3.97 | 2.32 | 1.45 | 0.893 | 1.18 | 1.18 | 0.759 | 1.96 | 0.66 | 1.57
10 | GCTGCTAGGTCAGCTTGGTCAGCTAACGGGTACG | 3.14 | 2.46 | -1.08 | -1.08 | 0.887 | 0.168 | -0.979 | 0.718 | -0.683 | 3.29
11 | CCTCGGAGGATAGAAGGTCAGAGCTGTCCGCTTT | 0.306 | 0.12 | -1.89 | -1.62 | 1.56 | 1.38 | -0.0463 | 1.82 | 0.234 | 2.29
12 | GCATATAGGAAATACAAGGTGAAAGTCCGATTGT | -0.0437 | 0.645 | -0.0022 | 0.353 | 0.365 | 0.166 | 0.0769 | 0.702 | 0.755 | 0.29
13 | GCTGCTAGGTCAACTGATGGACAGCTAAAGCTCG | 4.96 | 4.05 | -0.737 | -0.4 | 0.547 | 1.05 | -0.677 | 1.9 | -0.785 | 4.12
14 | TCTATTAGTTGATTAGGGTAACCGAAACAGCGGA | 2.12 | 1.19 | 1.29 | 1.26 | 0.518 | 0.646 | 0.346 | 0.855 | 1.41 | 0.609
15 | GCTATTTGTTGAAAGGGCAACCGAATGATTCTCG | 0.563 | 0.804 | 0.209 | 0.611 | 1.53 | 0.686 | 0.462 | 1.01 | 1.45 | 1.98
16 | GCATATAGGTAATACACGGTGAAAGTCCGATTGT | 3.87 | 2.67 | 0.895 | 1.01 | 0.267 | 0.213 | 0.115 | 0.564 | 0.666 | -0.0307
17 | GGAACGAGGGCATTCGAGTTGATAGCCTGGCGAT | 3.64 | 2.1 | -0.256 | -0.793 | -0.188 | 4.04 | 1.57 | 1.58 | -0.598 | 1.82
18 | CCGAGTAGGTTATGGGGCAATCAGGCAACGGTGA | 3.71 | 3.81 | -0.0155 | -0.785 | 0.948 | 0.118 | -0.0981 | 0.631 | 0.26 | 1.11
19 | ACAGACAGGTGATGAAGGTAACTCACGCTATCAT | 0.262 | 0.375 | 0.0319 | -0.0294 | 0.0571 | 0.00932 | 0.106 | 0.165 | 0.142 | 0.289
20 | CCTCGGAGGACAGCAGGAGGTCAGAGCTGCCAGA | -0.448 | -0.212 | -1.03 | -2.54 | 1.7 | 1.55 | 0.245 | 1.79 | 0.518 | 2.62
21 | CGTCCAAGGACAAGGTCAGTGAAAGAGACTCGAA | 0.434 | 0.71 | -0.797 | -1.03 | 1.03 | 1.61 | 0.632 | 2.38 | -0.259 | 3.93
22 | GATACAGGGTCAGATAGAGGCCAGAGTATGGAAA | 1 | 2.53 | 1.35 | 0.368 | 2.7 | 3.26 | 0.844 | 4.13 | 0.243 | 3.97

Row | Sequence | PBM binding z-score [1] | PBM binding z-score [2] | PBM binding z-score [3] | PBM binding z-score [4] | PBM binding z-score [5] | PBM binding z-score [6] | PBM binding z-score [7] | PBM binding z-score [8] | PBM binding z-score [9] | PBM binding z-score [10]
23 | TGGAGTAGGTTACCAATGGGGCATTCAGCTTTCT | 4.44 | 4.65 | 0.93 | 1.38 | 1.1 | 0.359 | -0.17 | 0.243 | 0.592 | 1.21
24 | CCTGCTAGGTCATGGTCATCTAATCTACAGTATG | 4.28 | 3.88 | 0.258 | 0.159 | 1.51 | 1.53 | -0.321 | 2.23 | 0.16 | 3.76
25 | CCTACTGGGCCAAAGATCATTGATTCCAATGCTC | 4.33 | 4.24 | -0.277 | 0.286 | 0.269 | -0.408 | -0.738 | -0.185 | -0.399 | -0.0314
26 | ATCTCTAGGTAAAAGTTCATTGAATCCCGAGGAT | 1.93 | 3.85 | 1.8 | 0.918 | 1.37 | 3.67 | 3.67 | 2.6 | 0.624 | 2.84
27 | TCGCCTAGGTCATGCGGGCCAGTATAGTGTCGGC | 2.3 | 2.74 | -0.0945 | -0.593 | 0.827 | 1.45 | -0.348 | 2.59 | -0.685 | 3.87
28 | CGAACGAGGGTATGAGTTGATAGCAAATGCCGAT | 0.876 | 0.397 | 0.137 | 0.369 | -0.383 | -0.238 | 0.0824 | -0.307 | 0.157 | 0.117
29 | CCTTACGGGTTACGAGGTTATAGCACGACGAGCG | 1.39 | 2.73 | -0.246 | 1.02 | 1.32 | 1.95 | 0.0657 | 2.76 | 0.573 | 1.58
30 | AGAATGAGGTTATTAAGATCAGGGAGTTGCGGTC | 3.18 | 2.67 | 0.214 | 0.57 | 0.895 | 1.46 | 0.973 | 1.44 | 0.946 | 1.4
31 | CAAACTAGGTCACAGAGGTCTAAGTCCGTGCGTA | 8.53 | 8.91 | 1.68 | 1.67 | 0.929 | 2.54 | 0.546 | 2.8 | 0.421 | 4.13
32 | TCTTGTAGATCACCAGGAGGTTAAGAAAGATCGA | 1.92 | 1.27 | 0.392 | 0.634 | -0.00402 | 0.915 | -0.00438 | 1.15 | -0.698 | 0.672
33 | GCTAGCAGGCCATTTAGGTCACTCAATGACGGGC | 1.71 | 2.41 | -0.196 | -1.01 | -0.0591 | 0.564 | 0.12 | 0.658 | -0.306 | 1.8
34 | TGTCGAAGTTCAAAGGTAACGTAAGTATCCACAC | -0.721 | 2.09 | 0.265 | 0.298 | 1.53 | 4.12 | 1.65 | 4.17 | 0.485 | 3.61
35 | ACTCGGAGGACAAAGGTCCGAGCTACGCCAGTGA | 0.177 | 0.313 | -0.996 | -0.635 | -0.36 | -0.365 | -0.238 | -0.334 | -0.387 | 1.29
36 | CCTCGGAAGACAGAAGGTCAGAGCTGTCCGCTTT | -0.276 | -0.376 | -1.12 | -1.96 | 1.82 | 1.38 | -0.0252 | 1.89 | 0.512 | 2.33
37 | ATCTCTAGGTATAAGTTCAGTGAATCCCGAGGAT | 0.227 | 0.858 | 1.41 | 1.22 | 0.751 | 1.44 | 2.32 | 0.493 | 1.02 | 1.73
38 | CAAACTAGGTCACCGGAAGGTCACAGTCCGCATG | 8.58 | 9.08 | 2.66 | 1.61 | 8.88 | 5.64 | 1.29 | 7.62 | 3.12 | 5.42
39 | TCGAGTAGGTTAGTCGGGGTATTCAGCCAACATA | 2.12 | 1.56 | -0.225 | -0.287 | -0.0532 | -0.197 | -0.205 | 0.128 | -0.0281 | 0.0838
40 | GATACAGGGTCAGCTAGACGCCAGAGTATGGAAA | 0.771 | 2.21 | 0.485 | 0.334 | 1.15 | 1.76 | 0.0262 | 2.72 | -0.118 | 3.9
41 | GCAGACGGGTGAAACGCAGGTAACTCAGGGTGGC | -0.241 | -0.0586 | -1.33 | -0.958 | -0.685 | -0.244 | -0.933 | 0.253 | -0.996 | 0.14
42 | CAAACTAGGTCAAGGTCAAAATCGGTTTGTGCCA | 8.64 | 9.04 | 2.23 | 3.4 | 2.8 | 4.7 | 1.74 | 4.78 | 1.1 | 5.1
43 | CGTCAAAGTTCAACTACGGTAACGTAAAGCACGC | 0.132 | 1.78 | 0.517 | 0.931 | 3.69 | 5.14 | 3.79 | 4.38 | 2.22 | 5.2
44 | ATATGTAGGTTACATCCGGGTAATTCAGGCTATG | 7.57 | 7.21 | 4.3 | 3.2 | 1.34 | 0.541 | 0.614 | 1.19 | 0.484 | 1.22
